In the supplement of paper PMC3334620:
The full ranking holds about 33,000 sequences; the median of “E-score (-0.5 to 0.5)” is about -0.036, and the highest 2% start at about 0.37. Shown is part of a subset that was picked to be rich in the highest values.

biological target: T1, Yer064c (UniProt P40041); test: PBM E-score (8-mer binding enrichment) (E-score (-0.5 to 0.5)); higher = stronger / more preferred TF binding; conditions: protein concentration: 200 nM; construct: GST-full length
T1 sequence: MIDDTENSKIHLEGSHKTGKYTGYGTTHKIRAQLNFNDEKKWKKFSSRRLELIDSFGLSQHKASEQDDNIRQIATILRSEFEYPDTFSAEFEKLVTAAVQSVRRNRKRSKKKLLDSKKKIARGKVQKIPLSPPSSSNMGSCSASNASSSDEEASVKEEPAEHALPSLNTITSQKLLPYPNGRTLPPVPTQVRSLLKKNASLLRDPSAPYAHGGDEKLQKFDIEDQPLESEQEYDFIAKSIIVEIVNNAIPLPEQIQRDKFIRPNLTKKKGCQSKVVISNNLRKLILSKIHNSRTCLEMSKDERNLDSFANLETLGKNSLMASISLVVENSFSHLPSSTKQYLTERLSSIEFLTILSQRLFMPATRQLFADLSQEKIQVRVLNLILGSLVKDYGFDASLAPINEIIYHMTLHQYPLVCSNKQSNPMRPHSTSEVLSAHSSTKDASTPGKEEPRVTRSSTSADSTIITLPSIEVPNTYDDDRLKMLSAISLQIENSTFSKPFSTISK
Procedure: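 Universal 'all 10-mer' protein binding microarrays (Agilent AMADID 015681) probed with GST-tagged S. cerevisiae TFs (full-length or DBD) made by in vitro transcription/translation (PURExpress), about 100-200 nM. Bound TF was detected with fluorescent anti-GST. Each ungapped 8-mer (which stands for itself and its reverse complement) is scored by the PBM enrichment score (E-score), a modified Wilcoxon-Mann-Whitney statistic from -0.5 to +0.5, computed with the Universal PBM Analysis Suite. Scale: above 0.35 generally sequence-specific binding.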

Sequence	PBM E-score
AGGACTGA	0.244
TCTACTCA	0.202
CTTCTGTA	-0.0492
ATGAGTAA	0.386
ACATTCTA	0.0824
AACGTAAT	0.023
CAGACTGA	0.134
AGGCAGTC	0.213
ACTCTCAG	0.125
AGTGAGTA	0.355
ACTCACGG	0.376
GTTACTAA	0.184
CACTAGTC	0.274
AACTGGTA	-0.259
AACTCTGA	0.186
ACTAATCC	0.208
CTCGGAAC	-0.012
AACTATGC	-0.153
CGGTTACC	0.0378
ACTCATGA	0.402
GTACTCAC	0.387
CAATCCGG	-0.0586
ACCATACA	-0.0449
AATTCAAC	-0.0608
ATCATTTA	0.327

Sequence	PBM E-score
CGCTCTAG	-0.196
GAAGTCAA	0.357
GAAGAGCC	-0.222
AGTCATTC	0.482
GACTAACC	0.44
AAACACAC	0.0803
CACTACAC	-0.0592
GTTGGTGA	0.115
TGATTTAA	0.407
ATTCAGAA	0.139
CTTGACTA	0.435
ATGTCAGA	-0.0808
AAGTGACG	0.0587
AAGATTCA	0.37
CGTCTTCC	-0.0994
AACTATCC	-0.235
GCAGTCCC	-0.00282
GACGAGTC	0.408
CTAGTCCA	0.109
CCAGAACC	-0.1
CGGGTAAC	-0.0478
CCTAGTCA	0.446
AATCGTGC	0.137
GACTCCAC	0.37
GTTGATTA	0.381

Sequence	PBM E-score
CTTTGAGA	0.179
CTGGGCTA	-0.161
ATTAGGCC	0.00222
CAACCTGC	-0.127
GGACTAAA	0.331
ACGTAGTC	0.39
CCACTAGA	-0.195
CGCTGCTA	-0.211
GAATCATC	0.48
ATCCAAAC	0.00765
CTGTAGAC	0.0599
CGTGGACA	-0.323
ACCATACT	0.0817
CCTTCAGC	-0.126
AGTCGCCG	0.36
AAAGTCCC	-0.235
AAGCGACA	-0.208
GCAATACC	-0.127
AAAGACTA	0.392
GGACGTCA	-0.0394
ATTCATCC	0.119
ATCAGTCA	0.434
AGAGAGTA	0.121
GGAGTCGA	0.212
CCGCCAAG	-0.149

Sequence	PBM E-score
AGACGAAT	0.00164
CAGTCACA	0.42
GGGTAAAC	0.0204
CCGAGTCC	0.195
ACTGACCC	0.0295
GAGGTGAC	0.224
TCGGATCA	-0.0516
CAACGTAC	-0.0947
CACTTAGA	0.0684
CGTACTCA	0.335
CTAGTAGA	0.0545
GACTCCGC	0.406
ACTCCACG	0.0785
CTAGTCAG	0.418
GACTAACA	0.449
CTATGGAA	0.0704
AATCTGAC	0.23
AACGCACA	-0.185
AGTACTCC	0.171
ACTCACGA	0.388
CTTAACCA	0.197
ACATCCCT	-0.0971
TGTATCAA	0.187
GATGCTCC	-0.345
AGATAGGA	-0.126

Sequence	PBM E-score
AAGGGATG	-0.176
ATTAGTGG	0.11
CACGCAAG	-0.11
CTTTAGTC	0.416
CTTCGCGA	0.105
ACTCATAG	0.385
AAATAGTG	0.062
GGAAGTGA	0.0158
CGTGATAC	-0.131
GTCGTCAC	0.142
AGAAACAG	-0.164
GATTAATA	0.325
CGGTCATC	-0.108
GAAGGATC	-0.0298
CACTATTA	0.0522
AGACTCTA	0.267
AAGCACTG	0.0399
ACCCAGAT	-0.0932
AGTCAACT	0.424
ACTCTCAT	0.112
GGTTGGGA	0.00893
ATACAAGC	-0.123
CCGGGGGC	-0.128
GGTGATAA	-0.111
TCTAATCA	0.386

Sequence	PBM E-score
ATAGAGTA	0.134
GACGAAGA	0.0944
AAAGTCAT	0.455
ATAGGTCC	-0.0251
AGGAGTCG	0.375
ATGATTGA	0.423
CGTCATGA	0.253
CCACGTTC	-0.218
AAGTCGCA	0.257
AGTGACGG	-0.0747
AAATCACA	0.219
CATTCAAA	-0.0755
ACCTTCGA	0.00431
GAGAAGCC	-0.201
AGCGATCC	-0.315
AATCAAGG	0.245
CTTTGTAA	0.173
GCACCCCA	-0.26
CCGTCCTC	-0.281
AATGAATG	-0.0293
CGCGTAAC	-0.139
CTGCGGTC	-0.245
ATAGGGGC	-0.262
GGACTACC	0.284
TAAGACTA	0.423

Sequence	PBM E-score
CGGTGCAG	-0.0907
AGAAGCAG	-0.1
AATGAGTA	0.389
AGTAGTCG	0.381
CCAGATCA	0.058
AATCACAG	0.359
CATCAGTC	0.321
CCACCCCA	-0.0763
GTCGTACA	0.19
GGGACTGA	0.119
TTTAGAAA	0.0151
GCAGACTA	0.309
CGCTACGC	-0.323
AGACTACA	0.344
ATGATTAA	0.472
ATCGATAG	0.0388
CGAGGCTA	-0.0432
CTGAGTCC	0.402
GCCTAGGC	-0.179
ATTCGAAG	0.15
CAAGTCAC	0.36
GGCATACA	-0.226
